Test results: PubChem BioAssay (Tox21)
Records with an inconclusive call do not appear. Active and inactive are the calls of the source. Unless noted, calls follow the shape of the dose curve; as a rule, active = well fitted curve in the direction sought with a large enough effect in the repeat runs; inconclusive = weak or mixed curves; inactive = no such curve, though single readings can be large; an effect the other way counts as inactive or inconclusive.

Tests used:
[1] = qHTS assay to identify small molecule agonists of the hypoxia (HIF-1) signaling pathway - cell viability counter screen (AID 1224844; calls by dose curve; also: nearly all actives have a fitted effect of over 50% in size); conditions: HRE-bla ME-180 viability, CellTiter-Glo luminescence, 17 h; series mostly up to 76.8 µM
Method in brief: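 HRE-bla ME-180 cells in medium with 0.5% dialyzed FBS were preincubated 5 hrs at 37C, exposed to compounds for 17 hrs, then viability was read as CellTiter-Glo luminescence after 30 min at room temperature, in the reporter wells.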

[2] = qHTS assay to identify small molecule agonists of H2AX (AID 1224845; active = well fitted activation curve with a large enough effect in the signal ratio in the repeat runs, not every such curve was filed as active; the % refers to the signal ratio); conditions: CHO-K1 phospho-H2AX Ser139 HTRF, 3 h; series mostly up to 70.9 µM
Method in brief: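 Wild-type CHO-K1 cells plated overnight, then exposed 3 hr at 37C to compounds at 15 concentrations (0.76% DMSO). Lysed, then HTRF anti-pH2AX(S139)-cryptate/anti-H2AX-d2 detection after 24 hr at room temperature; emissions 665 and 620 nm.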

[3] = qHTS assay to identify small molecule agonists of the hypoxia (HIF-1) signaling pathway (AID 1224846; active = well fitted activation curve with a large enough effect in the signal ratio in the repeat runs, not every such curve was filed as active; the % refers to the signal ratio); conditions: HRE-bla ME-180 cells, beta-lactamase ratio, 17 h; series mostly up to 76.8 µM
Method in brief: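 HRE-bla ME-180 cells (beta-lactamase reporter under hypoxia response element) were plated at 2,000 cells/well in medium with 0.5% dialyzed FBS, rested 5 hrs, then given compounds in DMSO for 17 hrs at 37C, 5% CO2. Reporter induction was read with CCF4-AM FRET substrate.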

[4] = qHTS assay to identify small molecule agonists of H2AX - cell viability counter screen (AID 1224847; calls by dose curve; also: top concentration of the series differs between compounds; nearly all actives have a fitted effect of over 30% in size); conditions: CHO-K1 viability, CellTiter-Glo luminescence, 3 h; series mostly up to 70.9 µM
Method in brief: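 Read-out: CellTiter-Glo luminescence, 30 min RT. Cells: wild-type CHO-K1, 1000/well, 10% FBS, plated overnight at 37C. Treatment: 15 concentrations, 3 hr, 37C, 0.76% DMSO.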

[5] = qHTS assay to identify small molecule antagonists of the estrogen related receptor (ERR) signaling pathway from Tox21 library (AID 1224848); conditions: ERR reporter cell line, luciferase antagonist mode, 18 h; series mostly up to 92.4 µM; also: nearly all actives have a fitted effect of over 50% in size
Method in brief: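 Cells: ERR line, 2,000/well; 6 h preincubation 37 C/5% CO2. Cpd in DMSO via pin tool; 18 h, 37 C. ONE-Glo, 30 min RT, luminescence.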

[6] = qHTS RealTime-Glo MT Cell Viability Assay in HepG2 cells - 24 hour (AID 1224867); conditions: RealTime-Glo luminescence; series mostly up to 76.8 µM; also: nearly all actives have a fitted effect of over 50% in size
Method in brief: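 Cell number in HepG2 cultures estimated from NanoLuc luminescence generated by metabolic reduction of a prosubstrate by living cells. The homogeneous, nonlytic format allowed repeated reads at 0, 8, 16, 24, 32 and 40 h of compound exposure.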

[7] = qHTS RealTime-Glo MT Cell Viability Assay in HEK293 cells - 32 hour (AID 1224868); conditions: RealTime-Glo luminescence; series mostly up to 76.8 µM; also: top concentration of the series differs between compounds; nearly all actives have a fitted effect of over 50% in size
Method in brief: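 Homogeneous bioluminescent viability format in HEK293 cells (600 cells/well). Following 5 h at 37 C/5% CO2, 23 nL compound was pintooled; the signal was measured repeatedly during 40 h incubation.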

[8] = A CellTox Green Cytotoxicity Assay to monitor cytotoxicity in HEK293 cells - 0 hour (AID 1224869); conditions: CellTox Green fluorescence; series mostly up to 76.8 µM; also: nearly all actives have a fitted effect of over 50% in size
Method in brief: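 HEK293 cells premixed with CellTox Green dye were seeded at 600 cells/well and left 5 h at 37 C/5% CO2 before pin transfer of 23 nL compound in DMSO. Fluorescence from dye bound to dead-cell DNA was read during 40 h treatment.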

[9] = qHTS RealTime-Glo MT Cell Viability Assay in HepG2 cells - 40 hour (AID 1224870); conditions: RealTime-Glo luminescence; series mostly up to 76.8 µM; also: nearly all actives have a fitted effect of over 50% in size
Method in brief: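 HepG2 cells mixed with RealTime-Glo MT reagents (NanoLuc plus cell-permeant prosubstrate) were seeded at 600 cells/well, incubated 5 h at 37 C/5% CO2, then pinned with compounds in DMSO; nonlytic luminescence tracked viability during 40 h treatment.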

[10] = qHTS assay to identify small molecule agonists of the estrogen related receptor (ERR) signaling pathway from Tox21 library (AID 1224849; calls by dose curve; also: nearly all actives have a fitted effect of over 15% in size); conditions: ERR reporter cell line, ONE-Glo luciferase, 18 h
Method in brief: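 ERR reporter cell line (NTP) seeded, rested 6 h at 37 C/5% CO2, then pinned with Tox21 compounds in DMSO. After 18 h at 37 C, ONE-Glo luciferase luminescence was read following 30 min at room temperature.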

[11] = at 92.4 µM (top of the series) unless noted
% is scaled to controls: 0 for no effect and ±100 for the full control effect.

CCOc1ccc(C(=O)OCCN(CC)CC)cc1
inactive: Potency [1] | outcome [2] | outcome [3] | Potency [4] | Potency [5] | Potency [6] | Potency [7] | Potency [8] | Potency [9]

CCCC(=O)O[C@]1(C(=O)CO)CC[C@H]2[C@@H]3CCC4=CC(=O)CC[C@]4(C)[C@H]3[C@@H](O)C[C@@]21C
inactive: Potency [1] | outcome [2] | outcome [3] | Potency [4] | Potency [5] | Potency [6] | Potency [7] | Potency [8] | Potency [9]

CCCCCOC(=O)CCCCC
inactive: Potency [1] | outcome [2] | outcome [3] | Potency [4] | Potency [5] | Potency [6] | Potency [7] | Potency [8] | Potency [9]

CCOC(C)(C)C
inactive: Potency [1] | outcome [2] | outcome [3] | Potency [4] | Potency [5] | activity change, positive = activation [10, 11] 3.27% | Potency [7] | Potency [8] | Potency [9]

CC(C)CCCC(C)N (stereo not given)
inactive: Potency [1] | outcome [2] | outcome [3] | Potency [4] | Potency [5] | Potency [6] | Potency [7] | Potency [8] | Potency [9]

CCC=O
inactive: Potency [1] | outcome [2] | outcome [3] | Potency [4] | Potency [5] | Potency [6] | Potency [7] | Potency [9]

CCS(=O)(=O)c1ccc(OC)c(C(=O)OC)c1
inactive: Potency [1] | outcome [2] | outcome [3] | Potency [4] | Potency [5] | Potency [6] | Potency [7] | Potency [8] | Potency [9]

CC(=O)N(CC(O)CO)c1c(I)c(C(=O)NCCO)c(I)c(C(=O)NCC(O)CO)c1I (stereo not given)
inactive: Potency [1] | outcome [2] | outcome [3] | Potency [4] | Potency [5] | Potency [7] | Potency [8] | Potency [9]

CCCCCCCCS(=O)(=O)Cl
inactive: Potency [1] | outcome [2] | outcome [3] | Potency [4] | Potency [5] | Potency [6] | Potency [7] | Potency [8] | Potency [9]

OC1CCCCC1c1ccccc1 (stereo not given)
inactive: Potency [1] | outcome [2] | outcome [3] | Potency [4] | Potency [5] | Potency [7] | Potency [9]

O=C(O)CCCl
inactive: Potency [1] | outcome [2] | outcome [3] | Potency [4] | Potency [5] | activity change, positive = activation [10, 11] -15.3% | Potency [7] | Potency [8] | Potency [9]

N=C(N)c1ccc(OCCCOc2ccc(C(=N)N)cc2)cc1
inactive: Potency [1] | outcome [2] | outcome [3] | Potency [4] | Potency [5] | Potency [6] | Potency [7] | Potency [8] | Potency [9]

CCCCCSCCCCC
inactive: Potency [1] | outcome [2] | outcome [3] | Potency [4] | Potency [5] | Potency [6] | Potency [7] | Potency [8] | Potency [9]

COCCc1ccc(OCC(O)CNC(C)C)cc1 (stereo not given)
inactive: Potency [1] | outcome [2] | Potency [4] | Potency [5] | activity change, positive = activation ([10]; at 42.5 µM (top of the series)) 5.48% | activity change, positive = activation ([10]; at 92.4 µM (top of the series)) -13% | Potency [6] | Potency [7] | Potency [8] | Potency [9]

CCO/C([O-])=N/c1c[n+](N2CCOCC2)no1
inactive: Potency [1] | outcome [2] | Potency [4] | Potency [5] | activity change, positive = activation [10, 11] 0.723% [at 42.5 µM] | Potency [6] | Potency [7] | Potency [8] | Potency [9]

Cc1ccc(=O)n(-c2ccccc2)c1
inactive: Potency [1] | outcome [2] | Potency [4] | Potency [5] | activity change, positive = activation [10, 11] -0.153% [at 42.5 µM] | Potency [6] | Potency [7] | Potency [8] | Potency [9]

CCCCC/C=C\CCC=O
inactive: Potency [1] | outcome [2] | outcome [3] | Potency [4] | Potency [7] | Potency [8] | Potency [9]

NC(=O)c1cn(Cc2c(F)cccc2F)nn1
inactive: Potency [1] | outcome [2] | outcome [3] | Potency [4] | Potency [6] | Potency [7] | Potency [8] | Potency [9]

CCOC(=O)[C@H](CCc1ccccc1)N[C@@H](C)C(=O)N1[C@H](C(=O)O)C[C@@H]2CCC[C@@H]21
inactive: Potency [1] | outcome [2] | Potency [4] | Potency [5] | activity change, positive = activation [10, 11] 3.92% [at 42.5 µM] | Potency [6] | Potency [7] | Potency [9]

OC[C@]1(O)OC[C@@H](O)[C@H](O)[C@@H]1O
inactive: Potency [1] | outcome [2] | outcome [3] | Potency [4] | Potency [7] | Potency [8] | Potency [9]

CCCCOCCOCCOCc1cc2c(cc1CCC)OCO2
inactive: Potency [1] | outcome [2] | outcome [3] | Potency [4] | Potency [6] | Potency [7] | Potency [8] | Potency [9]

Cc1nc2c([nH]1)c(=O)n(C)c(=O)n2Cc1ccco1
inactive: Potency [1] | outcome [2] | outcome [3] | Potency [4] | Potency [6] | Potency [7] | Potency [8] | Potency [9]

CC(C)(O)C(=O)c1ccccc1
inactive: Potency [1] | outcome [2] | Potency [4] | Potency [5] | activity change, positive = activation [10, 11] 0.982% | Potency [6] | Potency [7] | Potency [8] | Potency [9]

NS(=O)(=O)c1cc(C(=O)O)cc(N2CCCC2)c1Oc1ccccc1
inactive: Potency [1] | outcome [2] | Potency [4] | Potency [5] | activity change, positive = activation [10, 11] 0.186% [at 42.5 µM] | Potency [6] | Potency [7] | Potency [8] | Potency [9]

CC(=O)Nc1c(I)cc(I)c(C(=O)O)c1I
inactive: Potency [1] | outcome [2] | Potency [4] | Potency [5] | activity change, positive = activation [10, 11] 7.03% [at 42.5 µM] | Potency [6] | Potency [7] | Potency [8] | Potency [9]

CC(C)(C)NCCNC(C)(C)C
inactive: Potency [1] | outcome [2] | Potency [4] | Potency [5] | activity change, positive = activation [10, 11] 3.81% | Potency [6] | Potency [7] | Potency [8] | Potency [9]

C=CCCCCCCCCC=O
inactive: Potency [1] | outcome [2] | Potency [4] | Potency [5] | activity change, positive = activation [10, 11] -2.86% | Potency [6] | Potency [7] | Potency [8] | Potency [9]

C[C@](N)(Cc1ccc(O)cc1)C(=O)O
inactive: activity change, negative = cytotoxicity [1] 3.27% [at 6.97 µM] | activation (H2AX phosphorylation) [2] -0.087% [at 14 µM] | activity change, negative = cytotoxicity [4] 2.42% [at 14 µM] | activity, negative = inhibition [5] 3.87% [at 8.39 µM] | activity change, positive = activation [10, 11] 2.18% [at 8.39 µM] | activity change, negative = cytotoxicity [6] 0.0825% [at 6.97 µM] | activity change, negative = cytotoxic [7] 1.02% [at 6.97 µM] | cytotoxicity [8] 5.11% [at 6.97 µM] | activity change, negative = cytotoxic [9] 4.28% [at 6.97 µM]

CCOC(=O)C(=O)OCC
inactive: Potency [1] | outcome [2] | Potency [4] | Potency [5] | activity change, positive = activation [10, 11] 4.42% | Potency [6] | Potency [7] | Potency [8] | Potency [9]
